Source: PubChem BioAssay (NCI)
This is part of a sample that, as a whole, favours compounds with a hit. Of some 79,000 tested, about 15% had one in any assay. Unmarked numbers belong to inactive results. Calls of active or inactive are those of the source. No stated cut-off is given here; in the data, active means growth inhibition above about 70%; inactive means the rest.

Test: NCI Yeast Anticancer Drug Screen. Data for the CLN2oe strain (AID 163);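 further: 0% = growth of vehicle-only control cultures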
Details: S. cerevisiae CLN2oe strain, at 3.7 µM, stronger effect = higher value
Outline: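 Read-out: yeast growth inhibition, expressed relative to vehicle-only controls. The strain bears an engineered cell-cycle alteration.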

Structure (SMILES) | growth inhibition
CC(CN(C)C)C(=O)/C=C/c1ccc(Cl)c(Cl)c1 (stereo not given) | 5%
CCCCCCNCCCNc1c2cc(OC)ccc2nc2cccc([N+](=O)[O-])c12 | -13%
NC(=S)N1N=C2c3ccccc3CC[C@H]2[C@@H]1c1ccc(Cl)cc1 | -10%
C/C(=N/NC(=S)Nc1ccccc1C)c1ccccn1 | -6%
O=C1/C(=C/c2ccc(Cl)c(Cl)c2)CNC/C1=C\c1ccc(Cl)c(Cl)c1 | 7%
CC(C)OP(=O)(OC(C)C)C(=NCCO)NNc1ccc([N+](=O)[O-])cc1 | 3%
N#CCC(=O)N/N=C(\c1ccccc1)C(c1ccccc1)C1(O)C(=O)Nc2c(Cl)ccc(Cl)c21 (stereo not given) | -2%
CC(C)(CN1CCCCC1)C(=O)CC(SCCS(=O)(=O)O)c1ccccc1 (stereo not given) | 0%
CCCCN(CCCC)c1ccc(N=Nc2ccc(S(=O)(=O)O)cc2)cc1 | -15%
c1ccc2nc3c(nc2c1)sc1ccccc13 | 6%
O=C1c2ccccc2-c2ccc(N=Cc3ccccc3)cc21 | -11%
CNC(=S)N/N=C(/C)CCC/C(C)=N/NC(=S)NC | 97% (active)
Nc1ccc(/C=C/c2ccc3cccnc3c2)cc1 | 2%
COc1ccc2c3c1OC(C)C31CC(=O)CCC1CC2 (stereo not given) | -8%
CCOC(=O)Nc1ccc(C)c(NC(=O)OCC)c1 | 13%
O=C(c1cc(=O)c2ccc(O)cc2o1)c1ccc(Cl)cc1Cl | -8%
CCCNC(=O)OCc1c(COC(=O)NCCC)c(-c2ccc(Cl)c(Cl)c2)n2c1CCC2 | -16%
O=C(Cc1ccccc1)NN1C(=O)C(Cl)C1c1cc(Br)cc(Br)c1O (stereo not given) | 18%
CCOC(=O)C(Cc1c2ccccc2cc2ccccc12)(NC(C)=O)C(=O)OCC | -2%
O=[N+]([O-])/C=C/c1cc2ccc3ccccc3c2[nH]1 | 12%
O=S1(=O)CCC2=CC(C(F)(F)F)=CC(C(F)(F)F)=CN21 | 22%
O=C(Cc1ccccc1)NNc1nc(NNC(=O)c2ccncc2)nc(Nc2ccc([N+](=O)[O-])cc2)n1 | -4%
CCCCS/C(=C(/C#N)C(N)=O)c1cc2c([nH]1)CCCC2 | -19%
O=C(O)c1ccccc1C(=O)OC1CCc2ccccc2C1 (stereo not given) | -14%
CCOC(=O)/C(=C\c1cccc(C)c1)C(C)=O | 4%
NC(=S)N/N=C1\c2ccccc2CCC1CCC1(O)CCc2ccccc2C1=O (stereo not given) | 36%
Cc1cccc2c(Cl)c3cccc(C)c3nc12 | -5%
CC(C)OC(=O)NNc1c(Cl)cc(Cl)cc1Cl | 5%
N#CSCC1COc2ccccc2O1 (stereo not given) | -14%
CC1=NN(C(=O)c2ccccc2O)C(=O)/C1=C/c1ccco1 | 7%
